Assay outcomes: PubChem BioAssay, National Center for Advancing Translational Sciences (NCATS)
WRN helicase inh = qHTS for Inhibitors of WRN Helicase | Bifunctional 3'-5' exonuclease/ATP-dependent helicase WRN (Homo sapiens), Q14191 | Potency, µM (series often up to 114 µM), inactives show at the highest dose activity change, negative = inhibition, actives largely listed as inhibitors | actives 0.46% (n = 360,000) | WRN helicase unwinding, fluorescent forked duplex, kinetic | AID 651768, 2012; also: nearly all actives have a fitted effect of over 55% in size
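Screening of the MLSMR collection measured strand separation of a quenched forked DNA duplex (100 nM) by 20 nM WRN with 2 mM ATP, all final. Compounds were preincubated with enzyme 15 min at room temperature.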
TRb-SRC2 inh = qHTS for Inhibitors of the Interaction of Thyroid Hormone Receptor and Steroid Receptor Coregulator 2; Potency, µM (top dose mostly 106 µM), for inactives: at the top dose activity change, negative = inhibition, most hits filed as inhibitors; Thyroid hormone receptor beta (Homo sapiens), P10828; actives 0.065% (n = 280,000); TRbeta-SRC2 peptide binding, fluorescence polarization; receptor liganded with 1 µM T3;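 also: plate controls were bound peptide for no effect and peptide without receptor for full effect; nearly all actives have a fitted effect of over 50% in size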
Target sequence (P10828 whole entry, looked up): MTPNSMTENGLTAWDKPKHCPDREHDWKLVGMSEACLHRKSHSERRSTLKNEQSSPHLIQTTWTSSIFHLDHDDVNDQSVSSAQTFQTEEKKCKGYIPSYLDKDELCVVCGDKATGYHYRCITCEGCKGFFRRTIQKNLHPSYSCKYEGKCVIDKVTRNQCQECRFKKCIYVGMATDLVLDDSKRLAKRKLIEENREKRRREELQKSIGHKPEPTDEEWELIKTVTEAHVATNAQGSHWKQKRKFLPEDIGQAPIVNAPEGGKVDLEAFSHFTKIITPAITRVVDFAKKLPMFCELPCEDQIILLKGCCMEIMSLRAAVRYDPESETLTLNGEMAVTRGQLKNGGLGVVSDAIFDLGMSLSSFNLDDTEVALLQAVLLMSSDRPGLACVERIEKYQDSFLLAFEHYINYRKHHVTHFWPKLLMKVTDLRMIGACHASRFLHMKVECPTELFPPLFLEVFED
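Polarization signal, normalized between peptide-alone and full complex controls, measured compound effects on T3-liganded human TRb LBD (0.6 uM) binding 20 nM Texas Red SRC2 peptide after 5 hr.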
APEX1 inh = qHTS Assay for Inhibitors of the Human Apurinic/apyrimidinic Endonuclease 1 (APE1). Potency, µM (series often up to 65.8 µM), for the others: at the highest dose activity change, negative = inhibition, hits mostly inhibitors. AID 2517, 2012. actives 0.35% (n = 350,000). recombinant APE1, TAMRA/BHQ-2 abasic DNA cleavage fluorescence. DNA repair nuclease/redox regulator APEX1 (Homo sapiens), P27695;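 also: plate controls were vehicle for no effect and reference inhibitor for full effect; nearly all actives have a fitted effect of over 55% in size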
Target sequence (P27695 whole entry, looked up): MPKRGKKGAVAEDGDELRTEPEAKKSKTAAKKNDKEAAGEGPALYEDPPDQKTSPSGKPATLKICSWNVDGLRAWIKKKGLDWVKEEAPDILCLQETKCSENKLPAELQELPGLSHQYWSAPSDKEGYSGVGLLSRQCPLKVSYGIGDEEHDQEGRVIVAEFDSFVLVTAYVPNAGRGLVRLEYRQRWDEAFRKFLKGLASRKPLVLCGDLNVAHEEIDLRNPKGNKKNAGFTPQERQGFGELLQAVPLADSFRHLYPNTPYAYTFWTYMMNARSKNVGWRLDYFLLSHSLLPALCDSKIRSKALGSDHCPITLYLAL
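Readout is kinetic fluorescence (ex 525, em 598 nm) from cleavage of 50 nM TAMRA/BHQ-2 THF abasic duplex by 0.75 nM APE1, compound added 15 min beforehand at RT.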
TexasRed fluor = Total Fluorescence Counterscreen for Inhibitors of the Interaction of Thyroid Hormone Receptor and Steroid Receptor Coregulator 2; actives 0.29% (n = 280,000); TRb/SRC2 Texas Red total fluorescence interference; Potency, µM (highest dose often 106 µM), without a hit: at the top dose fluorescence change, negative = quenching; active = well fitted curve in either direction with a large enough effect; inconclusive = small, poorly fitted or top-dose-only effect
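Flags fluorescent or light-absorbing compounds by total fluorescence, S + 2P, at 555 nm excitation and 632 nm emission. Mixture: 20 nM Texas Red SRC2 peptide, 0.6 uM human TRb LBD, 1 uM T3, 5% DMSO; compound exposure 5 h at ambient temperature.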
RECQ1 inh-1 = qHTS Assay for Inhibitors of RecQ-Like Dna Helicase 1 (RECQ1); RECQ1 DNA unwinding, red fluorescence kinetic read; actives 0.54% (n = 240,000); ATP-dependent DNA helicase Q1 (Homo sapiens), P46063; Potency, µM (titrated, usually from 57.3 µM), inactives show top-dose activity, negative = inhibition, most hits filed as inhibitors;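 also: plate controls were vehicle for no effect and no enzyme for full effect; nearly all actives have a fitted effect of over 30% in size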
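RECQ1T1 50 nM; forked duplex (20 bp + 30-nt ss tails) 200 nM, ATP 2 mM final; pH 8.0, 2 mM MgCl2, 2.5 ug/ml poly(dI-dC); 15 min compound preincubation; discontinuous kinetic read over 2 h at RT.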
BLM inh = qHTS Assay for Inhibitors of Bloom's syndrome helicase (BLM); recombinant BLM DNA unwinding, fluorescence dequenching; AID 2528, 2010; RecQ-like DNA helicase BLM (Homo sapiens), P54132; Potency, µM (titrated, usually from 56.1 µM), for the others: top-dose activity change, negative = inhibition, actives largely listed as inhibitors; actives 0.2% (n = 350,000);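 also: plate controls were vehicle for no effect and no enzyme for full effect; nearly all actives have a fitted effect of over 35% in size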
RECQ1 conf = Confirmation qHTS Assay for Inhibitors of RecQ-Like Dna Helicase 1 (RECQ1); shares compounds with RECQ1 inh-1; RECQ1 helicase DNA unwinding, fluorescence; Potency, µM (highest dose often 229 µM), for inactives: top-dose activity change, negative = inhibition, hits mostly inhibitors; actives 28% (n = 610); also: nearly all actives have a fitted effect of over 45% in size
ADP FP counter = Counterscreen for RECQ1 Inhibitors: ADP Fluorescence Polarization Displacement Assay; AID 2711, 2010; Potency, µM (series often up to 228 µM), without a hit: top-dose activity change, negative = inhibition, most hits filed as inhibitors; ADP fluorescence polarization displacement counterscreen; actives 27% (n = 530); shares compounds with RECQ1 inh-1; also: nearly all actives have a fitted effect of over 45% in size
RECQ1 inh-2 = Confirmation qHTS Assay for Inhibitors of RecQ-Like Dna Helicase 1 (RECQ1) - Round 2 Cherry Picks; shares compounds with RECQ1 inh-1; recombinant RECQ1 DNA unwinding, red fluorescence; Potency, µM (top dose mostly 119 µM), inactives show at the top dose activity, negative = inhibition, actives largely listed as inhibitors; actives 15% (n = 1,100); AID 504841, 2011; also: nearly all actives have a fitted effect of over 50% in size
Active calls of the source: *; ! = repeats disagree; [ ] = remark or other dose. Rows were chosen to be rich in hits. Some 0.91% of all compounds tested hit in one or more screens of this group. Unless noted, calls follow the shape of the dose curve; as a rule, active = well fitted curve in the direction sought with a large enough effect; inconclusive = small, poorly fitted or top-dose-only effect, or another doubt; inactive = no such curve, though single readings can be large; an effect the other way counts as inactive or inconclusive. Unless noted, % is scaled to controls: 0 for no effect and ±100 for the full control effect; potency is read from the fitted curve at half-maximal effect.

Results for CC(=O)Oc1ccc(C(=O)Nc2ccc3c(c2)C(=O)N(CCC(=O)O)C3=O)cc1 ?
WRN helicase inh: -22.3%; TRb-SRC2 inh: -2.7%; APEX1 inh: -0.9%; TexasRed fluor: -3.9%; RECQ1 inh-1: -14.2%; BLM inh: -3.4%; RECQ1 conf: inconclusive; ADP FP counter: inconclusive

What do the screens show for `c1ccc2c(c1)CCN(C1=Nc3cccc4cccc1c34)C2`?
WRN helicase inh: -17.4%; TRb-SRC2 inh: 5.6%; APEX1 inh: inconclusive; TexasRed fluor: 2.2%; RECQ1 inh-1: 12.6µM*; BLM inh: 4.1%; RECQ1 conf: 10.6%[114 µM]; RECQ1 inh-2: -5.9%

How did CSc1ccc(C2C(C#N)=C(N)Oc3c2ccc(=O)c2c(C)oc(C)c32)cc1 (stereo unspecified) do in these assays?
WRN helicase inh: inconclusive; TRb-SRC2 inh: -21.1%; APEX1 inh: inconclusive; TexasRed fluor: 4.6%; RECQ1 inh-1: inconclusive; BLM inh: -4.4%; RECQ1 inh-2: inconclusive

How did CCc1ccccc1NC(=O)Cn1c(=O)n(CCc2ccccc2)c(=O)c2sc3ccccc3c21 do in these assays?
TRb-SRC2 inh: -0.2%; TexasRed fluor: 1.1%; BLM inh: -2.1%

Results for CCOC(=O)C(Cc1ccnc2ccccc12)=NO ?
WRN helicase inh: -1.2%

Results for O=c1[nH]c(=O)n([C@@H]2O[C@H](CO)[C@@H](O)[C@H]2O)cc1Br ?
TRb-SRC2 inh: -2.4%; APEX1 inh: 15.1%; TexasRed fluor: -1.5%; RECQ1 inh-1: inactive; BLM inh: 2.4%

Results for CCCCCN(C(=O)CCC(=O)OCC(=O)N(CC#N)c1ccccc1)c1c(N)n(CCCC)c(=O)[nH]c1=O ?
WRN helicase inh: -2.0%; APEX1 inh: -6.3%

What do the screens show for `Cc1ccc(CNC(=O)Cn2c(=O)cc(C)c3c(C)nn(-c4cccc(F)c4)c32)cc1`?
TRb-SRC2 inh: -0.8%; TexasRed fluor: 2.7%; BLM inh: 1.8%

How did COc1cc(-c2nc3n(n2)C(c2ccncc2)C2=C(CCCC2=O)N3)cc(OC)c1OC (stereo unspecified) do in these assays?
WRN helicase inh: -8.5%; TRb-SRC2 inh: 1.1%; APEX1 inh: 21.7%; TexasRed fluor: -1.0%; RECQ1 inh-1: 28.2µM*; BLM inh: -3.9%; RECQ1 inh-2: 1.4%

How did Cn1c(CNC(=O)c2ccco2)nnc1SCC(=O)N1c2ccccc2Sc2ccccc21 do in these assays?
WRN helicase inh: -2.2%; TRb-SRC2 inh: -1.8%; APEX1 inh: -6.6%; TexasRed fluor: -2.8%; RECQ1 inh-1: 3.1%; BLM inh: -1.9%; RECQ1 conf: -1.4%; ADP FP counter: 14.1%

How did c1ccc2cc3ccccc3cc2c1 do in these assays?
TRb-SRC2 inh: -1.8%[201 µM]; TexasRed fluor: -5.4%[201 µM]

What do the screens show for `COc1ccc(C2=Nn3c(nnc3-c3ccccc3C(F)(F)F)SC2)cc1O[C@H]1CCOC1`?
APEX1 inh: 22.2%

Results for Cc1cc2c(cc1S(=O)(=O)Nc1cccc(C#N)c1)OCC(=O)N2 ?
TRb-SRC2 inh: -1.8%; TexasRed fluor: -1.4%; BLM inh: -2.3%

How did CCN(c1ccccc1)S(=O)(=O)c1nnc(NC(=O)C(C)(C)C)s1 do in these assays?
WRN helicase inh: 5.7%[57.1 µM]; TRb-SRC2 inh: -4.9%; APEX1 inh: 16.3%; TexasRed fluor: 5.6%; BLM inh: -0.7%

Results for COc1ccc(S(=O)(=O)Nc2ccc3c(c2)C(=O)N([C@H](C)CO)C[C@H](C)[C@@H](CN(C)C(=O)Nc2ccc4c(c2)OCO4)O3)cc1 ?
WRN helicase inh: 5.6%; APEX1 inh: 26.8%

What do the screens show for `COc1ccc(NC(=O)NC2CCCCCCC2)cc1OC`?
WRN helicase inh: 0.7%; APEX1 inh: 4.7%; BLM inh: 0.0%

Results for Cc1ccc(Cn2c(=S)[nH]c3ccc(N4CCOCC4)cc3c2=O)o1 ?
WRN helicase inh: inconclusive; TRb-SRC2 inh: 10.5%; APEX1 inh: inconclusive; TexasRed fluor: -28.2%; RECQ1 inh-1: 17.8µM*; BLM inh: -28.9%; RECQ1 conf: inconclusive; ADP FP counter: 50.1µM*

How did O=C(O)CC(SCC(=O)NC1CCCc2ccccc21)C(=O)O (stereo unspecified) do in these assays?
WRN helicase inh: 4.0%; TRb-SRC2 inh: -1.3%; APEX1 inh: -2.2%; TexasRed fluor: -2.1%; RECQ1 inh-1: 7.2%; BLM inh: 1.3%; RECQ1 conf: 1.3%; ADP FP counter: 5.7%

Results for COCc1cc(=O)n2[nH]c(-c3ccsc3-n3c(C)ccc3C)cc2n1 ?
WRN helicase inh: 31.6µM*; TRb-SRC2 inh: 6.8%; APEX1 inh: 25.1µM*; TexasRed fluor: -19.9%; RECQ1 inh-1: inconclusive; BLM inh: inconclusive; RECQ1 inh-2: -24.0%

What do the screens show for `CCOc1ccccc1O[C@H](c1ccccc1)[C@H]1CNCCO1`?
WRN helicase inh: 7.5%; APEX1 inh: 51.0%
